Drawing on PubChem BioAssay (NCATS), this text covers Potency for 39 compounds.

Results filed as inconclusive are left out. Calls of active or inactive are those of the source. The call rests on the fitted dose curve; in most records, active means well fitted cell-killing curve with a large enough effect; inconclusive means small, poorly fitted or top-dose-only effect, or effect the other way; inactive means no such curve, though single readings can be large or run the other way.
Potency means the concentration at half of the fitted maximal effect.

One assay in a line: Quantitative High-Throughput drug screen in 47 multiple myeloma cell lines against the NCATS MIPE library collection: KMS12BM_JCRB cell viability assay (AID 1918971). Further: nearly all actives have a fitted effect of over 35% in size. The conditions noted are these: KMS12BM myeloma viability, CellTiter-Glo ATP, 48 h; series mostly up to 45.8 µM. The gist of the method:
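Myeloma cells (500 per well) were exposed to MIPE 4.0 compounds by pin transfer and incubated 48 hours at 37C, 5% CO2. Viability was read as ATP by CellTiter-Glo luminescence, normalised to DMSO (100%) and media-only (0%) wells.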
For orientation: ATP-based viability assays read luminescence as a measure of living cells.
Take `Cc1cnc(C(=O)O)c[n+]1[O-]`: the Potency result is “inactive”.

Take `O=C(O)[C@H]1O[C@H](Oc2cc3oc(-c4ccccc4)cc(=O)c3c(O)c2O)[C@H](O)[C@@H](O)[C@H]1O`: the Potency was 16.6 µM (active).

Consider `CC(C)(Cc1ccc2ccccc2c1)NC[C@@H](O)COc1cccc(Cl)c1C#N`, for which the Potency entry was “inactive”.

Take `Cc1c(NC(=O)c2ccc(C(C)(C)C)cc2)cccc1-c1cn(C)c(=O)c(Nc2ccc(C(=O)N3CCOCC3)cc2)n1`: the Potency was 23.5 µM (active).

For the compound `O=C(NC1CCOCC1)c1ccc(-c2cc(-c3cn[nH]c3-c3ccccn3)ccn2)cc1`, the Potency result was “inactive”.

As for `C=C1C(=O)OC2C=C(C)CCC=C(C)CCC12` (stereo not given), the Potency was 20.9 µM (active).

Another assay is described as follows: Quantitative High-Throughput drug screen in 47 multiple myeloma cell lines against the NCATS MIPE library collection: KMS12PE_JCRB cell viability assay (AID 1918972). Further: nearly all actives have a fitted effect of over 30% in size. To be noted: KMS12PE myeloma viability, CellTiter-Glo ATP, 48 h; series mostly up to 45.8 µM. In a few lines: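 Approved and investigational drugs from MIPE 4.0 were added by pin tool to 500 cells per well. After 48 hours at 37C, ATP-based CellTiter-Glo luminescence indicated remaining viability.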
As for `CS(=O)(=O)N(Cc1ccco1)CC(O)Cn1c2ccccc2c2ccccc21` (stereo not given), the Potency result was “inactive”.

Consider `O=C(OCC#CCSc1nnc(-c2cccc3ccccc23)o1)c1cc2ccccc2s1`, for which the Potency result was “inactive”.

Consider `COCCOc1nc(-c2ccc(Cl)c(Cl)c2)n(-c2ccc(NC(=O)CCl)cc2)n1`, for which the Potency was 14.8 µM (active).

Consider `C[C@H](NC(=O)c1sccc1OCc1ccc(Cl)cc1)c1ccccc1`, for which the Potency entry was “inactive”.

With `COc1ccc2c(Oc3ccc(NC(=O)c4c(C)n(CC(C)(C)O)n(-c5ccccc5)c4=O)cc3F)ccnc2c1`, the Potency is 26.4 µM (active).

Regarding `NC(=O)c1cccc(-c2cc(Nc3ccc(OC(F)(F)F)cc3)ncn2)c1`, the Potency is 16.6 µM (active).

For `CC1(C)CCC(CN2CCN(c3ccc(C(=O)NS(=O)(=O)c4ccc(NCC5CCOCC5)c([N+](=O)[O-])c4)c(Oc4cnc5[nH]ccc5c4)c3)CC2)=C(c2ccc(Cl)cc2)C1`, the Potency was 0.0833 µM (active).

Turning to `O=C(Nc1cccc(Br)c1)c1cccc(S(=O)(=O)N2CCCCCC2)c1`, the Potency was 10.5 µM (active).

Take `Nc1ncnc2c1ncn2[C@@H]1O[C@@H](CO)[C@H](O)[C@H]1O`: the Potency entry is “inactive”.

`CNC(=O)c1ccccc1Sc1ccc2c(C=Cc3ccccn3)n[nH]c2c1`: the Potency was 1.66 µM (active).

Take `O=C(Nc1cc(Cl)cc2c1[nH]c1cnccc12)c1cccnc1`: the Potency entry was “inactive”.

With `O=C1NC(=O)C(=Cc2ccc3nccnc3c2)S1`, the Potency was 1.15 µM (active).

With `CC(C)C(=O)Oc1ccc(CO)cc1[C@H](CCN(C(C)C)C(C)C)c1ccccc1`, the Potency entry is “inactive”.

With `CCCCCNC(=O)N1CCC(CN(Cc2ccc(Cl)cc2)Cc2ccc([N+](=O)[O-])s2)C1` (stereo not given), the Potency is 18.7 µM (active).

For the compound `Cc1ccccc1C(C(=O)NC1CCCCC1)N(C(=O)Cn1ccnc1C)c1cccc(F)c1` (stereo not given), the Potency was 2.35 µM (active).

On to `O=c1cc(CN2CCOCC2)occ1OCCCCCSc1ccnc2cc(C(F)(F)F)ccc12`, for which the Potency is 16.6 µM (active).

For the compound `NC1CCC(Nc2nc(Nc3ccc(C(=O)N4CCCCC4)cc3)c3ncn(-c4cccc(F)c4)c3n2)CC1` (stereo not given), the Potency result was “inactive”.

`O=C(N[C@@H](c1ccccc1)[C@@H]1CCCCN1)c1cccc(C(F)(F)F)c1Cl`: the Potency was 23.5 µM (active).

For `COc1cccc2c1CCCC2CCCN1CCN(C2CCCCC2)CC1` (stereo not given), the Potency is 16.6 µM (active).

`CC[C@H]1OC(=O)[C@H](C)[C@@H](O[C@H]2C[C@@](C)(OC)[C@@H](O)[C@H](C)O2)[C@H](C)[C@@H](O[C@@H]2O[C@H](C)C[C@H](N(C)C)[C@@H]2O)[C@](C)(O)C[C@@H](C)CN(C)[C@H](C)[C@@H](O)[C@]1(C)O`: the Potency entry was “inactive”.

Regarding `Cc1cc(OCCCc2c(C(=O)O)n(Cc3cccnc3)c3c(-c4c(COc5ccc(N6CCN([S+](C)(=O)[O-])CC6)cc5)nn(C)c4C)cccc23)cc(C)c1Cl`, the Potency was 6.62 µM (active).

As to `CN[C@@H](C)C(=O)N[C@H]1CN(C(=O)CC(C)C)CC[C@H]2CC[C@@H](C(=O)NC(c3ccccc3)c3ccccc3)N2C1=O`, the Potency was 3.72 µM (active).

For `COc1cc(N2CCC(N3CCN(C)CC3)CC2)ccc1Nc1ncnc(Nc2ccccc2S(=O)(=O)C(C)C)n1`, the Potency entry is “inactive”.

Consider `Cc1ccc(F)c(NC(=O)Nc2ccc(-c3cccc4[nH]nc(N)c34)cc2)c1`, for which the Potency is 8.33 µM (active).

As to `COc1cc2c(cc1OC)CN(CCc1ccc(NC(=O)c3cc(OC)c(OC)cc3NC(=O)c3cnc4ccccc4c3)cc1)CC2`, the Potency entry was “inactive”.

With `CC(C)C(=O)Nc1ncc(-c2cc(C(F)F)nn2-c2c(Cl)cccc2Cl)s1`, the Potency is 16.6 µM (active).

In the case of `CC(C)(C)COc1ccc(-n2cc(C(=O)O)cn2)cc1C#N`, the Potency result was “inactive”.

For the compound `C[C@]12CCC3c4ccc(O)cc4CCC3C1CCC2=O` (stereo not given in full), the Potency entry is “inactive”.

Take `N#CC1(c2ccc(NC(=O)c3cccnc3NCc3ccncc3)cc2)CCCC1`: the Potency is 0.469 µM (active).

As to `CCOC1OC(=O)C[C@H]1NC(=O)[C@@H]1CCCN1C(=O)[C@@H](NC(=O)c1ccc(N)c(Cl)c1)C(C)(C)C` (stereo not given in full), the Potency is 11.8 µM (active).

Regarding `NS(=O)(=O)c1ccc(NC2=CC(=O)c3ccccc3C2=O)cc1`, the Potency was 0.526 µM (active).

Consider `Cc1c(O)cccc1C(=O)N[C@@H](CSc1ccccc1)[C@H](O)CN1C[C@H]2CCCC[C@@H]2C[C@@H]1C(=O)NC(C)(C)C`, for which the Potency was 10.5 µM (active).

Regarding `CC(=O)O[C@]1(C(C)=O)CC[C@@H]2[C@@H]3C[C@H](C)C4=CC(=O)CC[C@]4(C)[C@H]3CC[C@@]21C`, the Potency entry is “inactive”.

In the case of `Cc1cnc(C(=O)O)c[n+]1[O-]`, the Potency result was “inactive”.

As to `O=C(O)[C@H]1O[C@H](Oc2cc3oc(-c4ccccc4)cc(=O)c3c(O)c2O)[C@H](O)[C@@H](O)[C@H]1O`, the Potency entry was “inactive”.

Take `CC(C)(Cc1ccc2ccccc2c1)NC[C@@H](O)COc1cccc(Cl)c1C#N`: the Potency entry was “inactive”.

On to `Cc1c(NC(=O)c2ccc(C(C)(C)C)cc2)cccc1-c1cn(C)c(=O)c(Nc2ccc(C(=O)N3CCOCC3)cc2)n1`, for which the Potency is 5.26 µM (active).

In the case of `O=C(NC1CCOCC1)c1ccc(-c2cc(-c3cn[nH]c3-c3ccccn3)ccn2)cc1`, the Potency entry was “inactive”.

As for `C=C1C(=O)OC2C=C(C)CCC=C(C)CCC12` (stereo not given), the Potency was 20.9 µM (active).
